Experimental data: the supplement of paper PMC12632987

T1: USP38, Q8NB14
T1 chain: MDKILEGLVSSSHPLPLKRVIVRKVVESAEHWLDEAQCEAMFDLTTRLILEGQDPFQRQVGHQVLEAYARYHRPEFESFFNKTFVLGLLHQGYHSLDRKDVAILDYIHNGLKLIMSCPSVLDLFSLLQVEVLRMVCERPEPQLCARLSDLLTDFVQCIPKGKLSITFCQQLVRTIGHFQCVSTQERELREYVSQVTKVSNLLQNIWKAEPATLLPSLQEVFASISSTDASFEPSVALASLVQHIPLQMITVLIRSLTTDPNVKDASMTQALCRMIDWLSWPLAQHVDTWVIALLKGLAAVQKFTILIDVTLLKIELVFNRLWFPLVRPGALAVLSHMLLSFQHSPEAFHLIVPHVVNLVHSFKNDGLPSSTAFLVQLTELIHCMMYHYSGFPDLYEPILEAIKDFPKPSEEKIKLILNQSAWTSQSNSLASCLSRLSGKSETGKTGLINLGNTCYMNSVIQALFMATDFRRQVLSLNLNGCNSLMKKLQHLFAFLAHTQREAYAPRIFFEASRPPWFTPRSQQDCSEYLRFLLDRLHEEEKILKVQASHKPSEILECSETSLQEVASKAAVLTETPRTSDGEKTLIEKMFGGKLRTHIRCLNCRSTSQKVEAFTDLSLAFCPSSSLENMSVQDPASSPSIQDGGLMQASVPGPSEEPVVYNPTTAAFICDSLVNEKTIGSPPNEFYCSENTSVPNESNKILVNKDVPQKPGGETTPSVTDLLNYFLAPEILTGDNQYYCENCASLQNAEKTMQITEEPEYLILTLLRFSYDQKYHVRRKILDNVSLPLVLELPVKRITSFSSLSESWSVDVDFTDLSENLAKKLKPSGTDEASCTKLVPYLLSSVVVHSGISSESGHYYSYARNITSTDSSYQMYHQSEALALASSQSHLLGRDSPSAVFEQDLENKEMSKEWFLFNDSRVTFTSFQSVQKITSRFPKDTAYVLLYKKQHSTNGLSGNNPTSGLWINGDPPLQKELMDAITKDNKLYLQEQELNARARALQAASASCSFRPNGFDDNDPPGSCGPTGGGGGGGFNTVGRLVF

B1: usp_38_diff_out_22_74_483 (protein)
chain: SAEEAETEALKKEIDEKVKKTKEELDRLRAEAKAAIAAGRYREARRLLAEMDDLVTDTVIWLNKVALAHGAVHDYALAKANEIREYATKINAELEALLEA
B2: usp_38_diff_out_22_74_487 (protein)
chain: SAAEKAQEEAKKKLEELLKEFNEELEKYLKEAKKAIEAGNLKEARRILGEFTSKFAELSSKIAKAAWEAELPLDEIQKIMTDLTKKAAEAVKEMEEAIKA
B3: usp_38_diff_out_23_30_488 (protein)
chain: SPLEEAKKRLREAAEKARKEATEIKKKAEELKKKAENEYLKALANQVIDAANDFIEDLDIWLSRIDEYDEARLLRLTEYVEASLAHLKQLYEDLLKEFKK
B4: usp_38_diff_out_22_164_477 (protein)
chain: MEEKIKKEVKEKIEKIAEETKKKIDELFAEAKANPEKKEEYIKKARMLLIESNKEIKEYIEKTVKENNLSEETKEELNSHATVQNLKVLNYLDEKIEELK
B5: usp_38_diff_out_20_123_449 (protein)
chain: SEELRERAERLLRDAERLLENAKQILKFVEAGVLSEETVEAHIEMIEAHIEYIEREIERLRREDPSLAPLLERVERVLEEVKEVLEKIKEAAEKRKEEEK
B6: usp_38_diff_out_20_123_446 (protein)
chain: MEEARERAERLLERARQLLENAKQILKFVKAGVLSKETIESNIKFIESQIEYLERERERLREEHPELEELLEEIDRVLEETREVLKEIKAAAAAREAAEA
B7: usp_38_diff_out_21_100_459 (protein)
chain: MEEIKKEIKEELEKAEKALKEAIKLLKEGAKKEEILKKLDEALSHLVRAQYLAAKISFELAHKISEIIDIVQEAKKLLDTDKEKALELLEKALKELKELK
B8: usp_38_diff_out_1_162_46 (protein)
chain: EVEKLLEEAEKLLEEAKELIEKAKEAFKEGKLEEAEKYLDEAADKLGQLAKLLREARRLRRELSPERQEEVRKRLRELEERANELIDEYTELETEVFLAK
B9: usp_38_diff_out_20_123_451 (protein)
chain: SEELRKEAEELLKRAKQLLENAKQILKFVKAGVLSEETIEAHIKMIESQIKYIEEKIKELREKDPSLKPLLEEVEKVVKEVKETLKEIKEAAEKRRKEKA
B10: usp_38_diff_out_22_164_479 (protein)
chain: SEEEILEKLKEEIEKLAEETKKKLEELAKKAKENPEKKEEYLKQMRMLVIQTQQKMGDLIDEAAKKYNLSEETVEELRSHRTVQSLKVLNYLDELEKELE
B11: usp_38_diff_out_20_123_452 (protein)
chain: AAALRAEAEALLARAQQLLENAEQVLKFVKAGVLSEETVEEHIEMFEAHIEYLEAERARLAAEAPELAPLLAQIDEAIAKAKEVLEKIKEELEKRREEEE
B12: usp_38_diff_out_22_164_478 (protein)
chain: SEEEILKKVKEELEKLAEETKKELDKLFEEAKANPEKKEEYIQEAQMLIIKTQKEMNDYIEETVKKYNLSEETKEELKSHRTVLNLKVLNYLDEKIEELK
B13: usp_38_diff_out_1_9_444 (protein)
chain: DVRREIAEALLEALERGLEELERLRARAEAALAAGDLARAEALLRRLVRNARGLEAAAEDLIEMAKEIGDEELARRAEEILERARRLREEAEARLAELAA
B14: usp_38_diff_out_20_123_456 (protein)
chain: MEKAKEEAEKLLRRAKQLVENAEQVLKFVKAGVLSEEKAEEYIKSFEEHIKYIEKEVKKLKKEYPELKELLEEVEKEIKKAKKVLKELKEAVEKRKKEEE
B15: usp_38_diff_out_20_123_448 (protein)
chain: SEALRARAEELLRRAEQLLENAKQILKFVKAGVLSEETVESHIKMIESQIEYIRREIERLRAEDPSLAPLLEEVERVVREVEEVLEEIKKAVEERKKEKA
B16: usp_38_diff_out_20_123_450 (protein)
chain: SEELREEAEELLRRAEQLLENSEQILKFVKAGVLSEETIKSHIEMIESQIKYIEEKIERLRKEDPSLEPLLEEVEKIREEVKKTLEEIKKAAEERKKEEA
B17: usp_38_diff_out_22_164_481 (protein)
chain: KEEEIKEKLKKEIEEKIKETKKELDKLFAKAKADPEKKEEYIKEARMLLIKTQKELLELIEKTVKENNLSEETKEELRSFLTVQMLKLLNYLDEKEEELK
B18: usp_38_diff_out_22_74_485 (protein)
chain: SAEEEANAALRAEIDAKVADWNKYREEAERRIEEAIAAGRYREARRLLAELDDKTTDLIIWLNKQALANGAIHDYALAKAEEIRKKTTEVVERAEARLAA
B19: usp_38_diff_out_1_162_45 (protein)
chain: KVEEVLEEAERLLEEAEKLIEAAEKALAAGDLETARKYLDEAWDKLGELAKLLREARRLRRELSPERQEEVRKRLRELEERADELIDRLTELETEVFLRE
B20: usp_38_diff_out_24_27_497 (protein)
chain: EEEKKEKLEKLIKKFEEILKLAKEAVGADLATRIRLSREIDELLEEARKLAEELGIEEVKKIVTEVAVKASIVLSGSEEMEEAIEEIEKLIEEAKKLLEE
B21: usp_38_diff_out_20_123_454 (protein)
chain: SEELRKEAEELLRRAEQLLENAEQILKFVKAGVLSLEKVEEHIKFIEEHIKYLEEKLKELKKKDKSLKELLEKIEELIKKTKEVLKEIKEAVEKRKKEAA
B22: usp_38_diff_out_1_9_443 (protein)
chain: SVDDVIIEALEKALEDGLKELKELEKKAEKALKAGDKAQAEALLKRLIRNAEGLIAAAKDAIKLAKKAGLEERAKRLEEMLKEAEKLLEEAKKKLKELKA
B23: usp_38_diff_out_1_162_48 (protein)
chain: EVEELLKKAKEKLKEAKELIKKAKEALKAGDLETAKKYLDKAWDLLGELAKLLREARRKMRELSPEERKKVRKELKKLEEEADKLIDELTKLETEVFLKE
B24: usp_38_diff_out_1_162_44 (protein)
chain: AVEETLAQLEEALERAERLIEEAERALEEGDLERARELLDEAADTLGRAAQLLREARRLSRELSPEERARVRERLRELNERLDELIDRLTELEREVFLRE
B25: usp_38_diff_out_20_123_447 (protein)
chain: SEELRARAERLLRQAEQLLENAEQILKFVKAGVLSKETQKAHIEFIESQIETIRREIERLRAEDPSLAELLARIEEVLRKVEETLEEIKKAVEKREKEEA
B26: usp_38_diff_out_20_123_458 (protein)
chain: SSEALERAERLLRQAEQLLENAEQILKFVKAGALSEETVEEHIKFIETHIKYLEEELERLEEEHPELEELLERIREILERTRKVLEEIKKALEKRRKEKE
B27: usp_38_diff_out_24_27_495 (protein)
chain: EEEKKKLLEKLIEKFEKILELAKKAVGADLATRIKLSSEIDELLEEARKLAKELGIPEVEKLVTQVAIQASIVLSGSEEMEEAIKEIEKIIEELKKLLKE
B28: usp_38_diff_out_22_74_484 (protein)
chain: SAEEEETEKLRKEIEERKAETLARLEELRAAARAALAAGDERAARRLLAELDDLVTDTVIWLNKVALAHGAIHDYALETALEIRERATAIVAELEAALAA
B29: usp_38_diff_out_22_74_486 (protein)
chain: SAEAEEVAKIKAEIDKLVAELNAYLEKAKEEAEKAIAAGRLREARRIRAEMDDKVTDAIITLNKIALANGAIHDYALAKAQEIRDKSTKVFEEIDARLAA
B30: usp_38_diff_out_20_123_457 (protein)
chain: MEKLKAEAEALLKRAEALLENAKQILKFVKAGVLSEEQVEEHIEMIEEHIKYLEEELKKLKAAAPELKELLEKVEKAIKETKKVREEIKKELEKRRKEKE
B31: usp_38_diff_out_22_74_482 (protein)
chain: SAEAEAVAATKAEIEKLTAETLKKLDELYKEAKKYIEAGDYKNARRKLAEMDDLVTETVIYLNKVALAEGAVHDLALAKANEIRKKATEINEELEKLLKE
B32: usp_38_diff_out_20_123_455 (protein)
chain: SEELRERAERLLKRSKQLVENAKQILKFVKAGVLSEETVEEHIKFLEDLIKYFEEELERLKKEDPSLKELLEEVEAAIKEAKEVLKEIKEAAEKRKKEEE

Target: T1, USP38, Q8NB14
Assay: median log2 fold change of GCK-ALFA target abundance (FLAG IP / Myc IP barcode read proportion) (log2 ratio); each designed protein is fused to an ALFA-tag nanobody in HEK293 cells to bring the named protein to FLAG-tagged glucokinase (GCK); Myc marks an untargeted standard; higher = target protein stabilised (more abundant)
Conditions: target protein: 3xFLAG-MCP-GCK-ALFA reporter; HEK293 landing pad (RPLP)
Procedure, shortened: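 HEK293 landing-pad cells received a recombined binder library fused to the ALFA nanobody and were induced with 2 μg mL^−1 doxycycline, then transfected with a plasmid encoding a FLAG-tagged target and a Myc-tagged standard. Lysates were collected after 48 h for anti-FLAG and anti-Myc immunoprecipitation, and the circular RNA barcodes were reverse transcribed, amplified and sequenced. Target abundance for each binder is the median log2 ratio of FLAG to Myc barcode read proportions. Barcodes had to reach a proportion of at least 10^−7 in both replicates, each binder needed at least 3 barcodes per replicate, a pseudocount of 10^−6 was applied, and the two replicates were pooled.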

Binder | median log2 fold change
B1 | 0.0676
B2 | -0.392
B3 | 0.13
B4 | 0.309
B5 | 0.117
B6 | 0.247
B7 | -0.0676
B8 | -1.08
B9 | 0.227
B10 | 0.177
B11 | 0.438
B12 | 0.187
B13 | -0.00975
B14 | 0.134
B15 | 0.273
B16 | 0.529

Binder | median log2 fold change
B17 | -0.692
B18 | -0.0773
B19 | -0.331
B20 | 0.276
B21 | 0.308
B22 | 0.0775
B23 | -0.368
B24 | 0.133
B25 | 0.258
B26 | 0.0141
B27 | 0.368
B28 | 0.0294
B29 | -0.198
B30 | 0.24
B31 | 0.312
B32 | 0.12
